Measured values reported in PubChem BioAssay AID624330 (Southern Research Specialized Biocontainment Screening …, 2012).
Hit rate of the full screen: of about 340,000 compounds, about 2,100 (0.62%) were called active.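 How the source made its calls: active means first-screen hits whose inhibition reached a set limit at any dose in the follow-up dose series; inconclusive means inhibition above the set first-screen limit but never retested; inactive means the rest.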 The list is a sample of the results. Potency and affinity values are given separately.

What follows are compounds tested against Rac GTPase-activating protein 1 (Homo sapiens) (UniProt Q9H0H5) (assay: MgcRacGAP GTPase-activating activity inhibitors, confirmation, biochemical, ADP Hunter fluorescence, primary and confirmatory (AID 624330;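 further: fluorescence reports GDP produced by GAP-driven GTP hydrolysis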)). Details: MgcRacGAP-stimulated Rac1 GTP hydrolysis, at 30 µM, hits give high values, GST-tagged Rac1 F28L mutant substrate.
Chain of Rac GTPase-activating protein 1 (Homo sapiens) (Q9H0H5 whole entry, looked up): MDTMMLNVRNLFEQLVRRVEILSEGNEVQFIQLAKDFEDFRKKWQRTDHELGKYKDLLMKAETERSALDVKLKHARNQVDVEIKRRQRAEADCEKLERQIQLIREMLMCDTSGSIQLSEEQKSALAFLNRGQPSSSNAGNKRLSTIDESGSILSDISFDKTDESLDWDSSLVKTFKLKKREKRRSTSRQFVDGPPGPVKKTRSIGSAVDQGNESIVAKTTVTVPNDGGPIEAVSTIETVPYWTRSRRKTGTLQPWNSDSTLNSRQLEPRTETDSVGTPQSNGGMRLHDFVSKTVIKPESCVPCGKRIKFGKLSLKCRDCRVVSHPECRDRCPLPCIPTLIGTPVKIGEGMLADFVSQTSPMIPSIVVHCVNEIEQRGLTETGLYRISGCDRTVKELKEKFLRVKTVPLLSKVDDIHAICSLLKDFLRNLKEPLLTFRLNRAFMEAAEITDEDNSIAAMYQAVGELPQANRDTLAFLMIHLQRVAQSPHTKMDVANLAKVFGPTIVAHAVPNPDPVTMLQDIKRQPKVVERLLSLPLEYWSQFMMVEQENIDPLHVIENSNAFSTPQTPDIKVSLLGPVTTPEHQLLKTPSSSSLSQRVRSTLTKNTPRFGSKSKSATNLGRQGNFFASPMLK

inhibition, inactive:
CCOc1ccc(-c2csc(NC(=O)c3cccc(N4C(=O)CCC4=O)c3)n2)cc1 1.94%, COc1ccc(Cl)cc1NC(=O)NN1CCN(C)CC1 9.05%, COc1cccc(-c2c(C(=O)N/N=C(\C)c3ccco3)nnn2-c2nonc2N)c1 3.24%, Cc1nnc(C)n1/N=C/c1cccs1 17.6%, S=c1[nH]nc(-c2cccnc2)n1/N=C/c1ccc(Br)s1 8.12%, C(=N\N=C\c1cccs1)/c1cccs1 3.75%, Cc1ccc(/C=N/n2c(C)nnc2C)s1 5.21%, Cc1nnc(C)n1/N=C/c1cccc([N+](=O)[O-])c1 0.71%, c1cncc(-c2nnc3n2N=C(c2cccs2)CS3)c1 7.37%, O=[N+]([O-])c1ccc(/C=N/n2c(-c3cccnc3)n[nH]c2=S)cc1 14.5%, Cc1ccc(-c2n[nH]c(=S)n2/N=C/c2cccs2)cc1 25.8%, O=C(CCNC(=O)c1ccco1)NCc1ccc(C(=O)O)cc1 10.3%, O=C(NCc1cccnc1)c1ccc([N+](=O)[O-])cc1 6.96%, CC1(C)CC(=O)C2=C(C1)NC(SCC(N)=O)=C(C#N)C21CCCCC1 7.26%, CC(C)Oc1ccc(OCCn2c(S(=O)(=O)O)nc3c(N)ncnc32)cc1 2.7%, Cc1ccccc1OCCn1c(S(=O)(=O)O)nc2c(N)ncnc21 9.98%, CCOc1ccc(OCCn2c(S(=O)(=O)O)nc3c(N)ncnc32)cc1 12.6%, Cc1ccccc1OCCn1cnc2c(N)ncnc21 -13%, CN1CCN(C(=O)CSc2cc(=O)n(C)c3ccccc23)CC1 6.45%, CCOC(=O)N1CCC(NC(=O)C(CC(C)C)NC(=O)C2CCCCC2)CC1 (configuration not stated) 9.57%, Cc1ccc(S(=O)(=O)N2CCC(C(=O)NCCc3ccccn3)CC2)cc1 -0.14%, COc1ccc(Br)cc1/C=C/C(=O)NC(=S)Nc1ccc(Cl)c(C(=O)O)c1 6.62%, COc1ccc(/C=C2\SC(N)=NC2=O)cc1Cl 1.73%, COc1cc(/C=C2\SC(c3ccccc3)=NC2=O)cc(Cl)c1O 27.3%, COc1cc(/C=C2/SC(=S)N(Cc3ccccc3)C2=O)cc(Cl)c1O 10%, COc1ccc(Br)cc1C(=O)NC(=S)Nc1ccc(Cl)c(C(=O)O)c1 5.62%, COc1cc(/C=C2\SC(N)=NC2=O)cc(Br)c1O 29.2%, CC1CCCCN1C(=O)c1ccc(CS(=O)(=O)Cc2ccccc2)cc1 (configuration not stated) 8.5%, CCN1CCN(C(=O)c2[nH]c3ccc(OC)cc3c2C)CC1 6.11%, Cc1ccc(S(=O)(=O)NCCc2c[nH]c3ccccc23)cc1 4.49%, COc1ccc(CCNC(=O)CCn2c(=O)c3cccn3c3ccc(F)cc32)c(OC)c1OC 12.9%, O=C1NCC(COc2cccc3ccccc23)O1 (configuration not stated) -1.12%, Cn1c(O)c(N=NC(=O)CNC(=O)c2cccnc2)c2ccccc21 4.23%, CCN1C[C@@H]2[C@@H]3C(=O)N(Cc4ccccc4)C(=O)[C@@H]3[C@](C)(C1=O)N2C(=O)c1ccc(Br)cc1 7.24%, O=C(CNC(=O)c1ccc(Br)o1)Nc1ccc(F)c(S(=O)(=O)N2CCOCC2)c1 5.58%, Clc1ccc(/C=N/N2CCCCC2)cc1 7.04%, Clc1ccc(C=NN2CCCCCC2)cc1 -2.87%, CCOc1ccc(NC(=O)C(C)Oc2ccccc2C(=O)Nc2ccc(C)c(Cl)c2)cc1 (configuration not stated) 5.67%, CC1(NC(=O)NCc2ccccc2)CCS(=O)(=O)C1 (configuration not stated) 10.2%, O=C(c1cccc(Cl)c1)N1CCC(c2nc3ccccc3[nH]2)CC1 9.71%, O=NC1=C(c2c(O)[nH]c3ccccc23)CCCC1 5.2%, O=C1C(c2c(O)[nH]c3ccccc23)=Nc2ccccc21 8.12%, Cc1ccc(NC(=O)COc2nc(C)cs2)cc1 4.7%, CC(=O)C[C@H](O)CC(=O)[C@H]1OC(=O)CC/C=C\Cc2ccccc21 5.25%, COc1cc(CNCc2ccc(OC)c(OC)c2OC)cc(OC)c1 15.6%, COc1cc(CNCc2cccc3ccccc23)cc(OC)c1 25.2%, COc1ccc(CNCc2ccccc2C(F)(F)F)cc1 29.7%, COc1cc(CNCc2ccc(C)cc2)cc(OC)c1OC 22.2%, CCCCn1c(N)c(N(CC(C)C)C(=O)c2cccc(S(=O)(=O)N(C)c3ccccc3)c2)c(=O)[nH]c1=O 5.29%, CCOC(=O)CC(NC(=O)c1ccccc1)c1ccc(OC)cc1 (configuration not stated) 3.97%, COCCNC(=O)c1cccc(OC2CCN(Cc3ccccc3OCCO)CC2)c1 11.3%, O=C(NC(=S)N1CCCCCC1)c1ccccc1 2.51%, COc1c(O)cc2oc(-c3ccc(O)cc3)cc(=O)c2c1O 10.2%, COc1cc2oc(-c3ccc(O)cc3)cc(=O)c2c(O)c1OC 18.1%, CS(=O)(=O)N(Cc1ccco1)CC(O)Cn1cc(C=O)c2ccccc21 (configuration not stated) 8.31%, CCN(CC(=O)Nc1cc(C)c(Cl)cc1OC)CC(=O)NC1CCS(=O)(=O)C1 (configuration not stated) 8.4%, COc1ccc(Cl)cc1NC(=O)CN(C)C1CCS(=O)(=O)C1 (configuration not stated) 6.99%, COCCNC(=O)CSc1ncnc2sc(-c3ccccc3)cc12 6.39%, COCCn1c(=NC(=O)c2ccc(S(=O)(=O)N3CCOCC3)cc2)sc2cc(S(N)(=O)=O)ccc21 8.39%, FC(F)(F)c1cnc2c(-c3ccc(Cl)cc3Cl)noc2c1 10.7%, CO/N=C/C(C(C)=O)C(=O)Nc1ccc(Cl)cc1Cl (configuration not stated) 1.68%, CC(=O)c1cccc(NC(=O)Nc2c(C)nn(C)c2C)c1 6.89%
